# Results: ChEMBL document CHEMBL4513216, “Probing the Open Global Health Chemical Diversity Library for Multistage-Active Starting Points for Next-Generation Antimalarials” (ACS Infect Dis, 2020)
# The whole screen tested about 68,000 compounds, of which about 2,700 (4%) showed an effect of 50% or more. The list comes from a sample in which strong results are over-represented; it also holds similar structures and randomly drawn compounds.
# Test system: Plasmodium berghei
# Test: Screen against P. berghei liver stage (PbLuc), transformed with Luciferase, at 2uM
# Format: functional, HepG2
# Conditions: tested at 2 uM
row,Compound,INHIBITION [%]
1,O=C(O)c1c(-c2ccncc2)ncc2c1CCN(C1CCOC1)C2 (stereo not given),-80.9
2,CCN(C)S(=O)(=O)N1CCC(C(O)c2ccc(Cl)cc2)CC1 (stereo not given),-11.41
3,Fc1cccc(F)c1Cn1c(C2CCNCC2)cc2cccnc21,13.17
4,COCCC(=O)NCCCOC1CCCc2ccccc21 (stereo not given),-15.49
5,CCC(C(=O)NC1CCCCC1)n1cccc(OC)c1=O (stereo not given),-6.88
6,Cc1nc(C)n(CC2CCCCN2Cc2cn3ccccc3n2)n1 (stereo not given),-0.05
7,O=C(Cc1c[nH]c2ccccc12)N1CCN(C(=O)c2ccoc2)CC1,54.49
8,O=C(C1CCCN(C2CCOCC2)C1)N1CCc2ncccc2C1 (stereo not given),34.71
9,Cc1ccc(CCNC(=O)Cn2nc(C)n(Cc3ccccc3)c2=O)s1,-8.8
10,Nc1nc2nc(C3CCCN(C(=O)c4cncs4)C3)ccc2s1 (stereo not given),52.82
11,C[C@H](C(=O)N1Cc2ccccc2CC2(CCCN2C)C1)c1ccccc1 (stereo not given in full),29.56
12,CCCOCC(=O)N1CCc2c(cccc2S(=O)(=O)N2CCOCC2)C1,53.05
13,O=C(CN1C(=O)CCC1=O)N1CCC(S(=O)(=O)Cc2ccco2)CC1,53.81
14,CCCS(=O)(=O)N1CCCC1c1cccc(N(C)C)c1 (stereo not given),-46.3
15,Cc1ccc(NS(=O)(=O)c2cc3c(c(C(=O)O)c2)OCCO3)cc1C,-19.1
16,Cn1cc(CN2CCCC(CCc3ccc(F)cc3F)C2)cn1 (stereo not given),69.71
17,O=C(C1CC(=O)N(c2ccccc2)C1)N1CCC2(CC1)OCCO2 (stereo not given),28.17
18,CN(CC(=O)Nc1ccccc1C(=O)NC1CC1)Cc1ccccc1Cl,19.66
19,CC(C)Cn1cncc1Cn1cccc(C(F)(F)F)c1=O,1.22
20,O=C(CCc1cc(F)ccc1F)NS(=O)(=O)c1ccc2c(c1)OCCO2,66.28
21,CCc1nc(C2CCCN(C(=O)c3ccc4[nH]cnc4c3)C2)no1 (stereo not given),52.52
22,Cc1cc(S(=O)(=O)Nc2cccc(I)c2)sc1C(=O)O,-21.72
23,Cc1cnn(CC(C)Nc2nc(C)cc(N(C)C)n2)c1 (stereo not given),-28.68
24,COc1cc(C(=O)N(C2CC2)C2CC(=O)NC2=O)ccc1C (stereo not given),11.18
25,COc1cccc(S(=O)(=O)Cc2cc(C)on2)c1,57.59
26,CS(=O)(=O)N1C[C@H]2CN(CC3CC3)C(=O)[C@H]2C1,-30.69
27,CCS(=O)(=O)Nc1cnn(Cc2cccc(Cl)c2)c1,20.19

row,Compound,INHIBITION [%]
1,Cc1ccc(N(CC(=O)N2CCCCC2)C(=O)C2COCCO2)cc1 (stereo not given),72.49
2,Cc1ncc(CN2CCN(c3ccc4nncn4n3)C(C)C2)s1 (stereo not given),64.71
3,N#Cc1ccc(N2CCC3(CC2)CC(N2CCOCC2)CO3)cc1 (stereo not given),-0.69
4,Cc1noc(C)c1NC(=O)NC1CCN(C(=O)OC(C)(C)C)CC1,11.92
5,COc1ccc2c(c1)c(C(=O)Nc1nnn[nH]1)cn2C(C)C,-2.44
6,CCCn1nc2c(cc1=O)CN(Cc1nnc(C3CC3)o1)CC2,-7.73
7,CC(C)OCCCN1CCCC(c2nc3ccccc3n2C(C)C)C1 (stereo not given),-25.8
8,COCC(=O)N1CC[C@H]2C[C@@H](c3nnc(C4CC4)o3)O[C@@H]2C1,6.55
9,Cc1nc(C(C)C)sc1C(=O)NS(=O)(=O)c1ccc(C#N)cc1,36.12
10,Cc1nc(O)c2nnn(C[C@H]3CCCN3C(=O)C3CCCC3)c2n1,50.32
11,Cc1noc2ncc(C(=O)NCC3CCN(C(C)C)C3)cc12 (stereo not given),-5.2
12,Cc1ccc(C)c(OCc2cc(C(=O)N(C)CC(O)CO)no2)c1 (stereo not given),-10.86
13,CCc1nc(C2CCCN2C(=O)c2c[nH]c(C)n2)no1 (stereo not given),-72.93
14,Cn1ncc2c1CN(Cc1ccccc1F)CC2COCC1CC1 (stereo not given),21.42
15,COCC(=O)N1CC[C@H]2C[C@H](c3nc(C)no3)O[C@@H]2C1,-1.81
16,CCc1cccc(OC2CN(C(=O)[C@@H](N)[C@@H](C)O)C2)c1,18.28
17,Nc1nc2nc(C3CCCN(C(=O)c4cnccn4)C3)ccc2s1 (stereo not given),46.98
18,Cc1ccoc1C(=O)N1CCn2cc(CN3CCCC3)nc2C1,37.2
19,CCN(CC(=O)N(C)C)C(=O)c1ccc(-c2nc(C)cs2)cc1,53.81
20,O=C(C1CCC1)N1CCC2(CC1)OCCO2,11.87
21,CN1C(=O)CC(C(=O)O)C12CCN(c1ccc3cccc(Cl)c3n1)CC2 (stereo not given),-1.78
22,O=C(c1nc(Cc2c[nH]c3ccccc23)no1)N1CCCC1,70.87
23,CC(C)SCC(=O)NCc1cc2n(n1)CCCN(C1CCCCC1)C2,50.02
24,O=C(Cn1cc(C(=O)O)ccc1=O)Nc1ccc(Cl)cc1F,33.23
25,COC1CCN(C(=O)c2csc(-c3ccccc3F)n2)CC1,10.91
26,c1ccc(CCN2CCN(c3ccc4nncn4n3)CC2)cc1,-2.47
27,Cc1nc(CN2CCCC(c3nc(C)n4c(C)c(C)sc34)C2)co1 (stereo not given),-12.89

row,Compound,INHIBITION [%]
1,CCCc1nc(C)cc(N2CCNC(C(=O)NCc3cccnc3)C2)n1 (stereo not given),19.81
2,CCCNC(=O)c1cn(C(C)(C)C)c2ncccc12,12.87
3,O=C(c1ccsc1)N1C[C@H]2CN(Cc3cccnc3)C(=O)[C@H]2C1,18.91
4,Cc1nc(O)c2nnn(C[C@H]3CCCN3C(=O)CCC3CCCC3)c2n1,6.57
5,CCCC(=O)NCc1cc(Br)c(OC)c(OC)c1,0.63
6,Cc1nccc([C@@H]2C[C@H]3CN(S(=O)(=O)c4ccccc4)C[C@H]3O2)n1,32.41
7,Cc1ccc(CN2CC[C@H](c3nnc(COc4ccc(F)cc4)o3)C2)o1,17.76
8,O=S(=O)(NCc1ccc(S(=O)(=O)N2CCCC2)s1)c1ccc(Cl)c(Cl)c1,-7.01
9,c1ccc(CCN2CCN(c3ccc4nncn4n3)CC2)nc1,-59.79
10,O=C1NCCN1C1CCN(Cc2nc(-c3ccccc3)no2)CC1,64.16
11,CC(C)(C)c1cc(CN2CCOCC(O)C2)n[nH]1 (stereo not given),-67.78
12,CCc1nc(N2CCCC(O)(CO)CC2)ncc1C (stereo not given),32.1
13,CC(C)n1cc(CN2CCCN(C(=O)C(C)n3cccn3)CC2)cn1 (stereo not given),-86.2
14,CC(C)OCCN1CCN(C(=O)c2cccc(CC#N)c2)CC1,5.72
15,COc1cc(CNC(=O)Nc2nnc(C(F)(F)F)s2)ccc1O,45.4
16,O=C(c1ccc(F)cc1)N1C[C@@H]2COC[C@]2(COc2cccnc2)C1,-55.8
17,CSc1ccc(C(=O)C2CCCN(C(=O)CCCn3cncn3)C2)cc1 (stereo not given),49.98
18,N#Cc1ccc(CS(=O)(=O)NC(=O)c2ccc3c(c2)COC3)cc1,-14.32
19,CC(=O)N1CCCC(c2ccc3sc(N)nc3n2)C1 (stereo not given),17.01
20,CCC(c1ccc(F)cc1)N1CCn2c(CO)nnc2C1 (stereo not given),18.76
21,Cc1noc(C(C)N(C)CC(=O)NCCc2ccc(Cl)cc2)n1 (stereo not given),11.8
22,Cc1nc(C2CCCN(C(=O)CCn3ccccc3=O)C2)no1 (stereo not given),47.23
23,COCc1cnc2n1CCN(C(=O)C1=CCCCC1)C2C (stereo not given),11.55
24,CC(C)c1nc(C2CCCN2CC(=O)N2CCNC2=O)no1 (stereo not given),57.33
25,COCc1cc(N(C)Cc2cnccn2)nc(C(C)(C)C)n1,10.03
26,CSc1ccc(C(=O)C2CCCN(C(=O)CCn3cnnn3)C2)cc1 (stereo not given),35.13
27,Cn1cc(CN2CCCC(CCc3ccc(F)cc3)C2)cn1 (stereo not given),2.3

row,Compound,INHIBITION [%]
1,CC(C)C(=O)NCCNC(=O)C(C)OCC(F)(F)F (stereo not given),57.76
2,COC(=O)c1ccc2ccn(CC3COCCO3)c(=O)c2c1 (stereo not given),21
3,Cc1cc(CN(C)C(=O)NCc2ccnc(SC(C)(C)C)c2)no1,14.69
4,CC(NCc1ccccn1)c1cc2c(cc1Br)OCCO2 (stereo not given),8.93
5,COCCNC(=O)C(C)N1CCN(C)CC1 (stereo not given),7.9
6,CS(=O)(=O)NCc1cncc2c1CCN(CC1CCOC1)C2 (stereo not given),52.05
7,c1ccc2oc(CCCN3CCCC3c3noc(C4CC4)n3)nc2c1 (stereo not given),18.86
8,C1CCN(CCN2CCCCC2C2OCCO2)CC1 (stereo not given),-26.04
9,CC[S+](CC)[c-]1c(=O)[nH]c(=O)n(CCc2ccc(F)cc2)c1=O,9.31
10,CC(c1cccc(-c2cn(Cc3ccoc3)nn2)c1)N(C)C (stereo not given),28.62
11,Cc1nc2ccccc2n1CCNCc1cccc(O)c1,54.47
12,CCc1nnc2n1CCN(CC(=O)Nc1cc(C)on1)C2,13.91
13,COc1cc(CNC(=O)Nc2nnc(C(C)C)s2)ccc1O,-33.43
14,CC(C)c1nc(C2CCCN2Cc2ccno2)no1 (stereo not given),-9.3
15,Cc1nccc(C2CN(C(=O)c3cncnc3)C2)n1,38.22
16,COc1cc(CNC(=O)Nc2nnc(C3CC3)s2)ccc1O,53.61
17,Cc1nn(C)cc1C1=NS(=O)(=O)N(C)C(C(=O)Nc2ccc(Br)cc2)=C1,22.84
18,COC(=O)c1ccc(Cl)c(NS(=O)(=O)c2cn(C)cn2)c1,-9.88
19,COCCO[C@@H]1C[C@H]2CN(C(=O)c3cnccn3)CCN2C1,-1.27
20,Cc1cc(C(=O)N2CCc3c(ncnc3N3CCOCC3)C2)[nH]n1,-0.79
21,CN(C)c1nccc(C2CN(c3cnccn3)CCO2)n1 (stereo not given),57.47
22,CN1CCc2c(C#N)c(NCc3cccnc3)n3cnnc3c2C1,-48.47
23,CC(C)(C)c1ccc2c(c1)CCN2C(=O)c1ccc(=O)[nH]n1,-6.69
24,COCCSCC(=O)NCc1ccnc(N(C)C)c1,50.61
